# RMI FANCM FP: blocks RMI1/RMI2 complex binding to FANCM MM2 peptide; 70,000 compounds, 0.58% hits; AID 1159607; FP signal (polarization) at 33 µM; Fluorescence polarization, RMI core complex with F-MM2 peptide; active compounds read low; in the data active = FP signal below about 40
# Active calls of the source: *; ! = a repeat was not active. The full list was thinned out, with hits kept by preference.
SMILES,RMI FANCM FP
COc1ccc(-c2cc(-c3ccc(Cl)cc3)nc3sc(C(=O)N4CCOCC4)c(N)c23)cc1,-18*
Cc1cc(O)c2c(CN3CCN(Cc4ccc5c(c4)OCO5)CC3)cc(=O)oc2c1,53
Nc1nc2cc3sc(N)nc3cc2s1,60
CS(=O)(=O)c1ccc(Nc2nc(CC(=O)NCc3ccc4c(c3)OCO4)cs2)cc1,64
CCCN1CCCc2cc(CCNC(=O)c3ccccc3OCC)ccc21,23*
O=[N+]([O-])c1c(NCCO)cc(Nc2ccc3c(c2)OCCO3)c2nonc12,57
CC(C)C(=O)Nc1ccc(C(=O)NCCNC(=O)c2ccc3c(c2)OCO3)cc1,70
Cc1onc(-c2ccccc2Cl)c1C(=O)NCC1CCN(C(=O)OC(C)(C)C)CC1,53
O=C(NCCc1ccc(N2CCCC2)cc1)C(=O)NCc1ccc2c(c1)OCO2,108
CN1CCCc2cc(CCNC(=O)c3ccccc3Cl)ccc21,61
Cc1ccc2nc(-c3ccc(OCC(=O)N=Nc4c(O)[nH]c5ccccc45)cc3)cc(-c3ccccc3)c2c1,20*
O=C(CCc1nc2sc3c(c2c(=O)[nH]1)CCCCC3)N1CCN(Cc2ccc3c(c2)OCO3)CC1,28*
CCOC(=O)c1c(NC(=O)CCS(=O)(=O)c2ccc(Cl)cc2)sc2c1CCN(C(C)=O)C2,66
COc1nn(C)cc1C(=O)Nc1ccc(C(F)(F)F)cc1,57
C=CCn1c(SCC(=O)Nc2cc(C)on2)nc2sc3c(c2c1=O)CCC3,56
N#CCn1cnc2c(-c3ccccc3)csc2c1=O,62
COc1ccc(OCCNC(=O)N2CCCCC2)cc1,65
CN1CCN(C(c2ccccc2)c2ccccc2)CC1,69
Cc1nc2c(=O)[nH]nc(-c3ccco3)c2s1,62
Cc1nc(-c2ccccc2)sc1C(=O)NCCCn1nc(-c2cccs2)ccc1=O,68
Cc1ccc(CNC(=O)c2ccc(Cn3c(=S)[nH]c4cc5c(cc4c3=O)OCO5)cc2)o1,92
COC(=O)c1sccc1N/C=C(\C#N)C(=O)c1cccc(CSc2ccc(Cl)cc2)c1,7*
O=C(Cc1csc(Nc2cccc(C(F)(F)F)c2)n1)NCc1ccccn1,44
CNC(=O)c1cccc2cccc(S(=O)c3ccccc3)c12 (stereo unspecified),55
Cn1c(=O)c(C(=O)NCc2ccco2)cc2cccnc21,54
SMILES,RMI FANCM FP
COc1ccc(OC)c(S(=O)(=O)c2ccc([N+](=O)[O-])cc2Cl)c1,52
O=C(CSC1CN(C(c2ccccc2)c2ccccc2)C1)N/N=C/c1ccc(Cl)cc1Cl,59
NNC(=O)CSC1CS(=O)(=O)c2cc([N+](=O)[O-])ccc21 (stereo unspecified),58
O=C(CN1CCOCC1)C12CC3CC(CC(C3)C1)C2,54
N#Cc1c(-c2cccnc2)c2c([nH]c1=O)-c1ccccc1SC2,33*
O=C1N=c2ccccc2=CC1=Cc1sc(=S)n(Cc2ccccc2)c1O,56
Cc1nc(C)c(-c2cnc(NS(=O)(=O)c3cc(C(F)(F)F)cc(C(F)(F)F)c3)nc2)s1,54
Cc1nc2cc3ccccc3cc2c(=O)n1/N=C\N(C)C,8*
O=C(NCCOCCOCCNC(=O)Nc1ccccc1)Nc1ccccc1,61
O=C1c2c(O)cccc2Cc2cccc(O)c21,-5*
COc1cccc2c1C(=O)c1c(O)c3c(c(O)c1C2=O)C[C@@](O)(C(=O)CO)C[C@@H]3O[C@H]1C[C@H](N)[C@@H](O)[C@H](C)O1,-10*
CCOC(=O)c1ccc(-c2ccc(/C=C(\C#N)C(=O)NC(C)(C)C)o2)cc1,68
O=C(NCC1CCN(S(=O)(=O)c2ccccc2)CC1)Nc1ccc(F)cc1F,57
Cc1ccc(-n2nnnc2CNC(=O)c2ccc([N+](=O)[O-])o2)cc1,57
O=C(CSc1nc2c(oc3ccccc32)c(=O)n1C1CCCC1)NCCc1ccccc1,66
COc1ccc(CC(=O)NCC(c2cccc3ccccc23)N(C)C)cc1 (stereo unspecified),51
Cc1ccc(SCC(=O)N2CCOCC2)cc1,60
COc1cc(C)c(S(=O)(=O)N2CCN(C(=O)c3ccco3)CC2)cc1C,63
CC(COc1ccc(C(C)C)cc1)NS(=O)c1ccc2ccccc2c1 (stereo unspecified),65
O=C(O)/C=C/C(=O)Nc1ccc(C(=O)O)c(O)c1,52
COC(=O)c1ccccc1OC1OC(CO)C(O)C(O)C1O (stereo unspecified),61
O=C(Nc1cccc2c1CCCC2)c1cnc2n(c1=O)CCS2,64
CCc1c2c(nc3sc(C(=O)c4ccc(Cl)c(Cl)c4)c(N)c13)CC(C)(C)CC2=O,-31*
CCOC(=O)Nc1cc(C(=O)OCC)c(C)nc1C,60
Cn1c(SCc2c(F)cccc2Cl)n[nH]c1=S,54

# Source: PubChem
